The structures appear in SMILES notation. Among all 52,000 compounds or so, about 1,700 (3.3%) were called active. Only a selection was taken, and actives are over-represented in it overall. Values without a mark were called inactive. Cut-off read from the data, not from the text of the source: active = survival mostly below about 52% (no sharp cut-off); inactive = mostly above about 56%.

This experiment has as its system Wild type. Briefly: growth inhibition of S. aureus wild type versus tarO mutant, primary screen, teichoic acid synthesis inhibitors, RN4220, OD600 (AID 463173). The note with it: S. aureus RN4220 wild type/DeltatarO growth, OD600, 18 h, stronger effect = lower value, screened at 18.75 µg/mL (by protocol).
With `CCOCCc1nn2c(=O)cc(COC(=O)c3ccc(NC(=O)C(C)(C)C)cc3)nc2s1`, the survival is 77%.
As for `CC(=O)N1CCc2cc(S(=O)(=O)NC(Cc3ccccc3)C(=O)Nc3ccc(Cl)cc3)ccc21` (stereo unspecified), the figure is 89%.
For `Cc1ccc(OCC(=O)Nc2c(C(=O)c3ccc(Cl)cc3)oc3ccccc23)cc1C`, the survival is 129%.
Take `CC(C)N(Cc1nc(-c2ccc(Cl)cc2)no1)C(=O)c1ccc(C(C)(C)C)cc1`: the survival is 0% (active).
With `Cc1ccc(CNC(=O)c2ccc3c(c2)N(Cc2cccc(Cl)c2)C(=O)CS3)cc1`, the survival was 70%.
As for `COc1cc(CNCCSc2nnnn2C)ccc1OCc1c(F)cccc1Cl`, the figure is 73%; as for `Cc1ccccc1Cn1c(C)c(CNCCCc2ccccc2)c(C(=O)O)c1C`, 98%.
Take `CCc1ccc(-c2nc(CS(=O)CC(=O)NCc3ccc(F)cc3)c(C)o2)cc1` (stereo unspecified): the survival is 73%.
With `Cc1cc2c(cc1S(=O)(=O)N(C)CC(=O)Nc1cccc(C#N)c1)OCC(=O)N2` the figure was -4% (active); with `CC(=O)Nc1ccc(C2Nc3c(C)cc(C)cc3-c3cc(C)nn32)cc1` (stereo unspecified), 141%.
On to `Cc1ccc2cccc(NC(=O)C(C)Oc3ccc(C)c(C)c3)c2n1` (stereo unspecified), for which the survival was 83%.
`Cc1cccn2c(=O)cc(COc3ccc(NC(=O)COc4ccc(F)cc4)cc3)nc12`: the survival was 69%.
As for `Cc1nc2sc(C(N)=O)c(N)c2c(-c2ccc(Br)cc2)c1C(=O)Nc1ccc(Cl)cc1`, the survival is -7% (active).
With `Cc1ccc(CN2CCC(CNc3ncnc4onc(-c5ccc(F)cc5)c34)CC2)cc1` the figure was -4% (active); with `CCc1cccc(NC(c2nnc(-c3ccccc3)o2)c2ccc(F)cc2Cl)c1` (stereo unspecified), 70%.
As for `CCCCOc1ccc(C2=NC(c3ccncc3)=Nc3ccc(Br)cc3N2)cc1`, the figure is -4% (active); as for `CC(C)CN(CC(C)C)CC(O)Cn1cc(/C=C/C(=O)c2ccccc2)c2ccccc21` (stereo unspecified), 40%.
For the compound `Cc1ccc(Cl)cc1NC(=O)CN1C(=O)C(C)(C)c2cc(S(=O)(=O)N3CCCCC3)ccc21`, the survival was 1% (active).
As for `COCCNC(=O)CCN1C(=O)c2cccnc2Oc2ccc(C)cc21`, the figure is 70%; as for `COc1cccc(NC(=O)c2nnn(Cc3cccc(C(F)(F)F)c3)c2N)c1`, 87%.
Take `CCc1ccc2occ(CC(=O)Nc3c(C(=O)c4ccccc4)oc4ccccc34)c2c1`: the survival is 104%.
As for `Cc1ccc(NC(=O)C(=O)NCCc2sc(-c3ccc(Cl)cc3)nc2C)cc1C`, the figure is 126%; as for `Cc1ccc(Cl)c2sc(N3CCN(C(=O)C4CC4)CC3)nc12`, 76%.
With `CCc1cccc(CC)c1NC(=O)CN(C)S(=O)(=O)c1ccc2c(c1)n(C)c(=O)c(=O)n2C`, the survival was 81%.
With `COc1ccccc1CNC(=O)CCC(=O)N1CC2CCCN2c2ccccc21` (stereo unspecified) the figure was 80%.
Regarding `O=C(COCc1cc(-c2ccc(F)cc2)on1)Nc1cccc(C(F)(F)F)c1`, the survival was 77%.
With `Cc1cccn2c(=O)cc(COc3ccc(NC(=O)c4cccc(F)c4)cc3)nc12` the figure was -1% (active).
With `Cc1nc2c3ccccc3nc(NNC(=O)CCC(=O)N3CCN(c4ccccc4)CC3)n2n1` the figure was 81%.
Consider `COc1ccc(OC)c(S(=O)(=O)Nc2cc3c(C(C)=O)c(C)oc3c3ccccc23)c1`, for which the survival was 69%.
For the compound `O=C(/C=C/c1ccccc1)NC1CCSC1=O` (stereo unspecified), the survival was 108%.
On to `Cc1cc(N2CCCCC2)nc2ccc(NC(=O)c3cccc(F)c3)cc12`, for which the survival is 46%.
On to `CCCNC(=O)Cn1ncc2c3ccccc3n(CCC)c2c1=O`, for which the survival was 133%.
With `COc1ccccc1-c1cc(C(=O)Nc2sc3c(c2C#N)CCCC3)no1` the figure was 140%.
As for `Cc1ccc(OCC(=O)Nc2ccccc2C(=O)OCc2cc(=O)n3c(C)csc3n2)cc1`, the figure is 72%; as for `CC1CCCN(CCCNC(=O)c2cc(Sc3ccc(F)cc3)nc3ccccc23)C1` (stereo unspecified), 14% (active).
As for `CCOC(=O)c1ccc(NC(=O)Cn2cc(C(=O)c3ccc(CC)cc3)c(=O)c3ccc(C)nc32)cc1`, the figure is 143%.
Regarding `CC1=C(C(=O)Nc2ccccc2)C(c2ccccc2Cl)n2ncc(C(=O)Nc3cccc(C)c3)c2N1` (stereo unspecified), the survival was 72%.
Turning to `CCOc1ccccc1CNC(=O)CCn1ccc2cc(S(=O)(=O)N3CCC(C)CC3)ccc21`, the survival is 69%.
In the case of `Cn1c(C(C(=O)NCC2CCCO2)N(C(=O)Cn2nnc3ccccc32)c2ccc3c(c2)OCO3)nc2ccccc21` (stereo unspecified), the survival was 111%.
As for `COc1ccc2c(c1)c(=O)c(C(=O)c1ccc(F)cc1)cn2CC(=O)Nc1ccc2c(c1)OCO2`, the figure is 91%; as for `COc1ccc(CC(=O)Nc2sc3c(c2C(=O)Nc2cccc(C)c2)CCCCC3)cc1`, 63%; as for `COc1ccc(-n2nc(-c3ccc(C)cc3)c3cnc4cc(F)c(F)cc4c32)cc1`, 85%.
With `Cc1ccc(C(=O)CSc2nnc(-c3ccccc3)n2-c2ccccc2)cc1` the figure was 79%.
As to `COc1ccc(NS(=O)(=O)c2ccc3c(c2)[C@H]2C=CC[C@H]2[C@@H](c2ccc(C(=O)O)cc2)N3)cc1`, the survival was 68%.
As to `CC1CCc2onc(C(=O)N3CCN(c4cccc(C(F)(F)F)c4)CC3)c2C1` (stereo unspecified), the survival was 10% (active).
With `CC(C)CNc1nc(NC(C)(C)C)nc(Oc2ccc(=O)n(-c3ccccc3)n2)n1` the figure was 84%.
With `COCCNC(=O)C(=O)Nc1c2c(nn1-c1ccccc1)CS(=O)(=O)C2`, the survival was 76%.
For the compound `COc1ccc(-c2nnn3c2nc(N2CCCC(C)C2)c2ccccc23)cc1` (stereo unspecified), the survival is 0% (active).
`CCc1cnc2c(c1SCCC(C)C)c(=O)n(C)c(=O)n2C`: the survival was 79%.
Consider `COc1ccc(OCC(=O)Nc2ccc(-c3nc4ncccc4o3)cc2)cc1`, for which the survival is 119%.
Take `O=c1c(NCCc2ccc(Cl)cc2)nccn1-c1ccccc1`: the survival is 14% (active).
With `Cc1c(CCNS(=O)(=O)c2ccccc2)sc2nc(-c3ccc(Cl)cc3)nn12` the figure was 1% (active); with `CC(=O)N1c2ccc(S(=O)(=O)N3CCCCCC3)cc2CC1C(=O)NCc1ccccc1F` (stereo unspecified), 131%; with `CCOC(=O)c1noc2ncn(CC(=O)Nc3ccccc3OC)c(=O)c12`, 133%.
With `O=C(Nc1c(Cl)cccc1Cl)c1cc(-c2ccc3c(c2)OCO3)on1` the figure was 82%; with `COc1ccccc1NC(=O)Cn1nc2c3cc(F)ccc3n(Cc3cccc(C)c3)cc-2c1=O`, -4% (active); with `CCn1c2ccccc2c2cc(NC(=O)COc3cc(C)ccc3C)ccc21`, 18%.
Consider `Nc1ccc(-c2ccc(N)cc2C(F)(F)F)c(C(F)(F)F)c1`, for which the survival is 117%.
In the case of `Cc1cc(OC(=O)c2cc(-c3ccc4c(c3)OCCO4)on2)ccc1Cl`, the survival was -6% (active).
With `O=C(c1cc2ccccc2oc1=O)N1CCCCCC1`, the survival is 88%.
As for `CCOC(=O)c1cnc2cc(F)c(F)cc2c1Nc1ccccc1O`, the figure is 169%.
With `COc1cc(OC)c(NC(=O)CSc2nccn2C)cc1Cl` the figure was 75%; with `CCn1ccc2cc(S(=O)(=O)N3CCC(C(=O)NCc4ccc(F)cc4)CC3)ccc21`, 80%.
As for `Cc1ccc(NC(=O)C2CCN(c3nn4cc(-c5ccc(C)cc5)nc4s3)CC2)cc1`, the survival was 60%.
With `CCOc1c(Cl)cc(CNc2ccc3[nH]c(=O)[nH]c3c2)cc1OC` the figure was 88%; with `COc1ccc(C(=O)NCCn2cc(SCC(=O)Nc3ccccc3)c3ccccc32)cc1OC`, 65%.
As for `COc1cccc(-c2cnc(NCc3ccccc3Cl)n2C)c1`, the figure is 70%.
For the compound `CSc1nc2sc3c(c2c(=O)n1-c1ccc(C)cc1)CCCC3`, the survival was 51%.
As for `Cc1ccc(N2CC(NC(=O)CCc3ccccc3)CC2=O)cc1` (stereo unspecified), the figure is -3% (active); as for `Cc1ccccc1Nc1c(-c2ccsc2)nc2c(C)cccn12`, 0% (active); as for `O=C(c1cc2ccc3cccnc3c2[nH]1)N1CCN(c2ccc(Cl)cc2)CC1`, 91%.
As for `O=C(NCCc1csc2nc(-c3ccccc3F)nn12)C(=O)Nc1cc(F)ccc1F`, the figure is 63%.
On to `Cc1ccc(NC(=O)c2ccc(Cl)cc2Cl)c(C(=O)c2ccccc2)c1`, for which the survival is 1% (active).
As for `Cc1ccc(NC2=NCC(=O)N2C2CCCC2)cc1C`, the figure is 104%; as for `CC(C)(C)c1ccc(-c2nnc(-c3ccccc3NC(=O)c3ccc(F)cc3F)o2)cc1`, 144%; as for `CCCSc1ncc(Cl)c(C(=O)Nc2ccc(S(=O)(=O)N(C)c3ccccc3)cc2)n1`, 84%.
Take `Cc1ccccc1CNC(=O)c1ccc2c(c1)c(C)c(C)n2C`: the survival is 58%.
As for `COc1ccccc1C(=O)Nc1cccc(C(=O)OCc2cc(=O)n3ccsc3n2)c1`, the figure is -6% (active); as for `CCn1cc(S(=O)(=O)c2cc(C)cc(C)c2)c(=O)c2cc(F)c(N3CCCCC3)cc21`, 82%.
Regarding `Cc1nc(SCC(=O)Nc2nsc(-c3ccc(C(C)(C)C)cc3)n2)c2c3c(sc2n1)CCCC3`, the survival was 92%.
Turning to `Fc1ccc(-c2noc3ncnc(NCc4cccc(Cl)c4)c23)cc1`, the survival was 55%.
As for `CC1=C(c2ccc(C(C)C)cc2)S(=O)(=O)NC1=NCc1ccccc1Br`, the figure is 82%.
As for `COc1ccc(NC(=O)CSc2nc3ccccc3nc2N2CCCCC2)cc1`, the figure is 7% (active); as for `COc1ccc(NC(=O)C2CCN(C(=O)c3sc4nc[nH]c(=O)c4c3C)CC2)cc1Cl`, 85%.
In the case of `O=C(CCc1ccccc1)NC1CC(=O)N(c2ccccc2)C1` (stereo unspecified), the survival was 78%.
Regarding `COC(=O)c1cc2oc(C)cc2n1Cc1ccccc1Cl`, the survival was -2% (active).
In the case of `O=C(OCc1cc(=O)n2nc(C3CC3)sc2n1)c1cccc(NC(=O)c2ccccc2Cl)c1`, the survival was 57%.
As for `O=C(NCCCc1ccccc1)c1nn(-c2ccccc2F)nc1CO`, the figure is 89%; as for `COc1ccc(C(=O)CC2(O)C(=O)N(Cc3ccccc3)c3ccc(Br)cc32)cc1` (stereo unspecified), 57%.
As for `Cc1ccc(C(=O)c2cn(Cc3ccc(Cl)cc3)c3nc(C)ccc3c2=O)cc1`, the figure is 53%.
As for `CC(C)c1ccc(OC(=O)c2cc(-c3ccc4c(c3)OCCO4)on2)cc1`, the figure is 46%; as for `CCOc1cc(Br)c(C2C(C(=O)OC)=C(C)NC3=C2C(=O)c2ccccc23)cc1OCC` (stereo unspecified), 96%.
Consider `COc1cccc(NS(=O)(=O)c2ccc3[nH]cc(C(=O)NC4CCCCC4)c(=O)c3c2)c1`, for which the survival was 50%.
As to `CCOc1ccccc1NC(=O)CCn1nc(C)c(S(=O)(=O)N2CCCCC2)c1C`, the survival was 76%.
With `CCOC(=O)c1cnc2c(ccc3ccccc32)c1Nc1ccc(Cl)cc1` the figure was 30%.
In the case of `Cc1ccc(CN(Cc2ccco2)C(=O)COc2ccccc2C)cc1`, the survival is 83%.

Values taken from PubChem BioAssay AID463173 (ICCB-Longwood Screening Facility, Harvard Medical School, 2010).
